An excerpt weighted towards active compounds, which were near 2.5% of everything screened.
Cruzain inh noDet: blocks cruzain activity in detergent-free assay. P25779. purified cruzain, Z-FR-AMC fluorescence, no detergent. 2.3% of 200,000 active. Potency, µM, for inactives: max response, negative = inhibition, most hits filed as inhibitors. AID 1476;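 also: plate controls were enzyme without inhibitor for no effect and buffer without enzyme for full effect; nearly all actives have a fitted effect of over 40% in size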
Target sequence (P25779 123-467 limits assumed): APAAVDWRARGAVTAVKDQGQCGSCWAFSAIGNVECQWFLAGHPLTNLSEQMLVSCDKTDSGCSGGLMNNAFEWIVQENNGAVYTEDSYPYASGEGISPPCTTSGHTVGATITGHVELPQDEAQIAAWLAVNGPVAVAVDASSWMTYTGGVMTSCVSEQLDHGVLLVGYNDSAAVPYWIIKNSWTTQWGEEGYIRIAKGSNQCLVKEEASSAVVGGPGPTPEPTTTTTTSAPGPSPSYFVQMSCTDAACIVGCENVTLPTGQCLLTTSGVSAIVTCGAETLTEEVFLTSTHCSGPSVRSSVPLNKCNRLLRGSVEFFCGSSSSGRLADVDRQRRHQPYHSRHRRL
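Detergent-free condition (0.00005% Triton X-100) in acetate buffer pH 5.5 with DTT. 1.5 nM enzyme and compound were pre-mixed 15 min, then 2 uM Z-FR-AMC substrate added; reaction progress from fluorescence change between first and third reads (60 s).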
Cruzain inh Det: inhibitors of Trypanosoma cruzi cruzain with detergent | P25779 | purified cruzain, Z-FR-AMC fluorescence, 0.01% Triton | Potency, µM, without a hit: max response, negative = inhibition, usual class: inhibitors | 0.43% of 200,000 active;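 also: plate controls were neutral wells for no effect and buffer without enzyme for full effect; nearly all actives have a fitted effect of over 40% in size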
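Cruzain (1.5 nM) preincubated 15 min at RT with compound in 100 mM sodium acetate pH 5.5, 5 mM DTT, 0.01% Triton X-100. Reaction started with 2 uM Z-FR-AMC; AMC fluorescence (ex 360/em 450 nm) change over 60 s gave rate.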
Papain counter: blocks papain protease activity, flagging nonselective cruzain hits; shares compounds with Cruzain inh Det; purified papain, Z-FR-AMC fluorescence cleavage; Potency, µM, for the others: max response, negative = inhibition, usual class: inhibitors; 41% of 410 active; AID 2161;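 also: 0% = no-compound wells and -100% = no-enzyme wells; nearly all actives have a fitted effect of over 35% in size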
Target sequence (P00784 whole entry, looked up): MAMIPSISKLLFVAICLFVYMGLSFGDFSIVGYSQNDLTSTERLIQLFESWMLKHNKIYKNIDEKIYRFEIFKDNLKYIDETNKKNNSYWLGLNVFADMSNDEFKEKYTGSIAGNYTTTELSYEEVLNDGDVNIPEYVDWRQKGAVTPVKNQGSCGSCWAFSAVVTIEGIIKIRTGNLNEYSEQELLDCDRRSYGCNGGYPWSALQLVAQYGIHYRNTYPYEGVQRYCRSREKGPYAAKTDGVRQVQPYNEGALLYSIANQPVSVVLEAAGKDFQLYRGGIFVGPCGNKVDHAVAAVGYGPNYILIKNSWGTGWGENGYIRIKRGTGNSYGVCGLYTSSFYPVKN
* = called active by the depositor; ? = inconclusive; · = not tested or not shown. Calls follow the shape of the dose curve; as a rule, active = well fitted curve in the direction sought with a large enough effect; inconclusive = small, poorly fitted or top-dose-only effect, or another doubt; inactive = no such curve, though single readings can be large; an effect the other way counts as inactive or inconclusive. Potency is read from the fitted curve at half-maximal effect.

SMILES	Cruzain inh noDet	Cruzain inh Det	Papain counter
COc1ccccc1CNC(=O)CCCN1C(=O)CSc2c1c(C)nn2-c1ccccc1	-6%	0%	·
O=C(Nc1ccc(O)c(-c2nc3ccccc3s2)c1)c1cccs1	?	-2%	·
CC(=O)Oc1c2c(c(CC=C(C)C)c3c1C(=O)C1=CC4CC5C(C)(C)OC(C/C=C(\C)C(=O)O)(C4=O)[C@]15O3)OC(C)(CCC=C(C)C)C=C2 (some centres not stated)	27%	-13%	·
CCC(Cl)CC(Cl)C(Cl)C(Cl)C(Cl)C(C)Cl (configuration not stated)	-19%	4%	·
COc1ccc(N(Cc2cccs2)C(=O)c2ccc(Br)o2)cc1	5%	-5%	·
Cc1csc(N/N=C/c2ccc(O)c([N+](=O)[O-])c2)n1	7.9µM*	7.1µM*	-47%
O=C(COC(=O)CNC(=O)C1CCCCC1)NC1CCCC1	·	·	32µM*
Cc1ccc(-c2nnc(Nc3cccc(Br)c3)c3ccccc23)cc1S(=O)(=O)N1CCN(C)CC1	-4%	1%	·
Cc1sc2nc(COC(=O)c3ccc(N4CCCC4)c([N+](=O)[O-])c3)[nH]c(=O)c2c1C	?	-7%	·
O=C(CNC(=O)C1CCCCC1)OCC(=O)c1ccc([N+](=O)[O-])cc1	·	·	16µM*
C#CCO	6%	-6%	·
Cc1ccc2cc(CN(Cc3ccc4c(c3)OCO4)Cc3nnnn3Cc3ccco3)c(=O)[nH]c2c1	-3%	-10%	·
CCc1ccc(Nc2nc(-c3cc4cccc(OC)c4oc3=O)c(CC)s2)cc1	?	-2%	·
CC(C)CC(=O)O/N=C1\C(=O)N(c2ccccc2)c2ccccc21	2.5µM*	0.63µM*	1.1µM*
Cc1c(C(=O)Nc2ccc(F)c(C(F)(F)F)c2)sc2nc(-c3ccccc3)cn12	-10%	-5%	·
O=C1CC(c2ccc3c(c2)OCO3)c2cc(O)ccc2O1 (configuration not stated)	-11%	0%	·
Cc1ccc(C(=O)CNc2cccc(Cl)c2)cc1	-23%	-1%	·
Oc1ccc(Br)cc1-c1cc(-c2ccccc2)n[nH]1	-15%	-14%	·
O=C(CN1C(=O)S/C(=C\C=C\c2ccccc2)C1=O)Nc1ccc(O)cc1	-5%	-6%	·
CCOC(=O)[C@H](CCc1ccccc1)N[C@@H](C)C(=O)N1[C@H](C(=O)O)C[C@H]2CCCC[C@@H]21	?	2%	11%
CCOc1nc(C#N)nc(N(c2ccccc2)c2ccccc2)n1	·	·	-8%
CCC(=O)Nc1cc2nn(-c3ccc(OC)cc3)nc2cc1C	?	8%	·
CCOc1ccc(C(=O)N2CCc3cc(OC)c(OC)cc3C2COc2ccc3c(C)cc(=O)oc3c2)cc1OCC (configuration not stated)	22%	6%	·
CCN(c1ccccc1)c1nc(N)nc(C#N)n1	·	·	11µM*
Cc1cccc(-c2nc3scc(CCNS(=O)(=O)c4ccc(F)cc4C)n3n2)c1	26%	-9%	·
SMILES	Cruzain inh noDet	Cruzain inh Det	Papain counter
Cc1cccc(Oc2sc(C(=O)c3ccccc3)c(N)c2C#N)c1C	?	-6%	·
COc1ccc2oc(=N)c(C(=O)Nc3ccccc3)cc2c1	5%	4%	·
Cc1cc(OCC(=O)Nc2ccc(N3CCCC3)cc2)cc(C)c1Cl	4µM*	?	3%
O=c1cc(-c2cccc(Br)c2)nc(-c2ccccc2F)o1	10µM*	8.9µM*	1%
Cn1c(=O)n(C/C=C/c2ccccc2)c(=O)c2c1nc1n2CCN1c1ccccc1	7%	1%	·
CC1CCN(c2oc(-c3cccc4ccccc34)nc2C#N)CC1	?	32µM*	40µM*
CSc1ccccc1NC(=O)C1=CC(c2ccc3c(c2)OCO3)=NS(=O)(=O)N1C	12%	-2%	·
CCOc1ccc(N2C(=O)N(Cc3ccc(C)cc3C)c3ccccc3S2(=O)=O)cc1	25µM*	0%	·
Cc1ccc(S(=O)(=O)NCC(=O)OCC(=O)Nc2ncc(Cl)cc2Cl)cc1	25µM*	20µM*	-30%
O=C(Cc1ccccc1)c1nc2ccccc2s1	-13%	-15%	·
CCc1ccc(OCC(=O)NCCN(C)C)c(Br)c1	-3%	-1%	·
Cc1ccc(CNC(=O)c2cc3c(s2)-c2ccccc2SC3)cc1	?	-9%	·
CCCCN(CC)C(=O)c1cc2c(=O)n3ccccc3nc2n1C	-9%	-2%	·
CC(C)N(CC(=O)O)CC(=O)O	6%	-3%	·
COc1ccc(C2C(=O)N(C3CCCCC3)CC(=O)N2CCc2ccc(OC)c(OC)c2)cc1 (configuration not stated)	10%	1%	·
COc1ccc(-n2c(-c3ccc(F)cc3)cn3c4c(=O)n(C)c(=O)n(C)c4nc23)cc1	3%	1%	·
N#CC1=C(N)Oc2c(ccc3ccccc23)C1c1ccsc1 (configuration not stated)	-21%	-12%	·
CC(=O)n1cc(/C=C2/N=C(c3ccccc3)OC2=O)c2ccccc21	20µM*	4.5µM*	1.6µM*
COc1ccc(N=Cc2nc(-c3ccccc3)oc2OC(=O)c2ccccc2)cc1	16µM*	10µM*	-24%
O=C(NCCCO)c1ccc2nc(-c3ccco3)c(-c3ccco3)nc2c1	·	·	28µM*
CCCCN(CC)CCNC(=O)c1c(C)oc2ncnc(N3CCOCC3)c12	-4%	-2%	·
Clc1ccccc1-c1nc(Nc2ccccc2)nc2ccc(Br)cc12	25µM*	-1%	·
COc1cc(NC(=O)C2CCN(S(=O)(=O)c3c(C)noc3/C=C/c3ccccc3F)CC2)cc(OC)c1OC	?	-3%	·
Cn1nc(-c2ccc(F)cc2)nc2c(=O)n(C)c(=O)nc1-2	·	·	-4%
CCCN(Cc1cc2cccc(C)c2[nH]c1=O)C(=O)c1cccc(Cl)c1	-9%	0%	·
SMILES	Cruzain inh noDet	Cruzain inh Det	Papain counter
Cc1ccc(-n2ncc(C(=O)Nc3ccc4c(c3)OCCO4)c2C2CCN(C(=O)OC(C)(C)C)CC2)cc1C	-15%	-2%	·
CCn1nc(-c2ccccc2C)nc2c(=O)n(C)c(=O)nc1-2	·	·	-9%
Cc1ccc(Cn2c(CCNC(=O)c3cccc(C)c3)nc3ccccc32)cc1	25%	5µM*	-12%
Cc1ccc(CNC(=O)C2CCN(S(=O)(=O)c3c(C)noc3/C=C/c3cccs3)CC2)cc1	0%	-5%	·
O=C(CNC(=O)C1CCCCC1)OCC(=O)c1ccc(-c2ccccc2)cc1	·	·	-19%
Cn1nc(-c2ccccc2)nc2c(=O)n(C)c(=O)nc1-2	·	·	-4%
Cc1nc(SCC(=O)Nc2ccc(F)cc2)c(C#N)c(C)c1CC(=O)c1ccc(Br)cc1	?	-1%	·
O=C(CNC(=O)C1CCCCC1)OCC(=O)c1cccc(Cl)c1	·	·	14µM*
COc1cc2ccc([C@H](C)NCC#N)cc2cc1OC	1%	3%	·
CCC(CC)C(=O)Nc1nnc(S(=O)(=O)N(C)c2cc(C)cc(C)c2)s1	-19%	-2%	·
CNC(=O)c1ccc2nc(-c3ccccc3)c(-c3ccccc3)nc2c1	·	·	-20%
Cc1ccc(-c2c3c(nc4sc(C(N)=O)c(N)c24)CCC3)cc1	-3%	-10%	·
CC/C=C1/N=C2C(=O)N(C)C(=O)N=C2N(C)N1	·	·	-13%
Cc1cc(C)c(NC(=O)CSc2nc3ccccc3c3nc(-c4ccccc4)nn23)c(C)c1	-3%	4%	·
Cc1cccc(Nc2nc(C#N)nc(NC3CCCC3)n2)c1	·	·	0.45µM*
Cc1nc(Nc2ccc(Cl)cc2)cc(-c2ccccc2)n1	-12%	-18%	·
COc1ccc(-c2nc3c(=O)n(C)c(=O)nc-3n(C)n2)cc1	·	·	-10%

Assay outcomes from PubChem.
